Out of some 53,000 sequences screened, about 3,700 (7%) were called active.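 Rule for the calls: active = gene knockdowns whose robust z-score for IL-1 alpha signal is at least 2 or at most -2, so actives lie on both sides; inactive = the rest.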 This excerpt belongs to a sample that is enriched for actives.

The assay is described as follows: Components of the Cytosolic LPS Sensing Pathway: Gene Identification via Genome-wide siRNA Screen.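 Note: robust z of the log signal after scaling to non-targeting control siRNA wells of the plate.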 Conditions: RAW264.7 macrophages, IL-1a HTRF, actives lie on both sides, screened at 100 nM (by protocol), cells primed 5 h with Pam3CSK4 first. Put shortly:
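Mouse macrophage line RAW264.7 is transfected with siRNA (100 nM final), grown 48h, primed with TLR ligand Pam3CSK4 5 h and given intracellular LipidA 24 h. IL-1a in supernatant is read by HTRF and viability by luminescence.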
For orientation: TR-FRET usually uses a lanthanide donor and a delayed reading to cut background.
Turning to GGUGAUGAAGAGGUUCCCUTT against Fzd4, the z-score is -0.868 (inactive).
For GCCUGGUUUCUCCCUCAAATT against Pkmyt1, the z-score is -0.567 (inactive).
Then GCUUGAUCGAAGAAAGACATT against Tdrd3, with 0.709 (inactive).
Then GGUCUCUUCAUGAUGGAUGTT against Akt1s1, with 0.731 (inactive).
Then CCCUUCUCCACCUGAGAGUTT against Orm3, with -2.25 (active).
For the sequence GGACAGGAAGGUCAUCCCUTT against Sntb2, the z-score is -0.568 (inactive).
Then GGACAAAACUAAACAGCAATT against Smarcal1, with -0.662 (inactive); and “GGGCUGGAGUCUGAUACAUTT against Rbm5”, with 3.39 (active).
Then GGAGGAGCUGGAGAAAACATT against Psd4, with -0.43 (inactive); and CCCUGACUUGUCCUUACAATT against Trem3, with -0.831 (inactive); and GGAAUGCAUGAUGAUGUCATT against Prl7a2, with -0.783 (inactive).
Then AAUGGCAUAGGUCCUAUUATT against Tcaim, with -0.011 (inactive); and GGAGUGUAGUAAAUGUACCTT against Ppp1r13b, with 3.97 (active).
With GGAUCAAAUAACAAUGACATT against Hfm1, the z-score was -0.567 (inactive).
Take GGAGAAGAACGAGAAACGUTT against Nyap2: the z-score is 0.904 (inactive).
For GCGUGGAAGGUCUGAACACTT against Arfgap3, the z-score was 4.18 (active).
Regarding GGGAAUGCUUAUGUAGGCATT against Aldh3b1, the z-score was -1.03 (inactive).
Then CCCUCCGAAAAUUUUUCUGTT against Defb14, with -0.363 (inactive).
Then CGAACAGUGCUUCGUAUGUTT against Lims1, with -1.04 (inactive); and GGUCACGAUGUAGCACGCUTT against Mtg1, with 0.996 (inactive); and GGGAAAAGAGAGUGGUGUATT against Rab27a, with -0.26 (inactive).
Then “GGAUGUUAAAGCCAUAUACTT against Msh6”, with -0.788 (inactive); and GGACCAAUGUUUUCUUCCUTT against Gngt2, with 0.773 (inactive).
As for GCAGGAGAACUUUUUUAGUTT against Hus1, the z-score is -1.01 (inactive).
Then GGACCUGGUUCAGGUAUCATT against Col6a3, with -2.17 (active); and GCCUCUACUGGUUAUUUAATT against Slc22a15, with 2.09 (active).
As to GGACGAUGGUUCCUGAAAATT against Snap91, the z-score was -1.39 (inactive).
As for CCACUAUGGCGACCAGAUUTT against Mfap2, the figure is 0.0375 (inactive).
As for CCCGAAAGACAUGUAUUCGTT against Mrps18b, the z-score was -0.38 (inactive).
Then CUACCUACUCCAUGUGGUGTT against Gpihbp1, with -0.55 (inactive); and GGUUUACCAGGAAAAUUGATT against Txnrd3, with -1.09 (inactive).
Then GGUGCCAUCCCAAACUUUATT against Frat2, with 0.788 (inactive).
Then GGUUUUUGUGGAAAUGUGGTT against Smpd4, with -2.58 (active); and GGAGUUGCCUCUGAAGACCTT against Ccm2l, with 0.797 (inactive); and GUGAUGUCACUAAUGCCAATT against Cd99, with 0.628 (inactive).
As to GCCAAAACAUUUCAGAGCCTT against Hemk1, the z-score is -0.000768 (inactive).
Then GCCAAGCUUGUCCAUUGAUTT against Akap9, with -0.443 (inactive); and GGAAACACCUUUGAGGCUCTT against Kndc1, with -1.88 (inactive); and GGUGUUAAUCCAGUUCAAUTT against Bbs12, with 2.26 (active).
Then GGAGACUUGCUAAAUGCCCTT against Fkbp7, with -0.0461 (inactive); and CCUACUCGUCUCUUUCACCTT against Tlcd1, with 0.158 (inactive).
As to GCCUGUACAUGACGGAAAGTT against Bag4, the z-score was 0.155 (inactive).
Then GCAGAUUUUGACUAAAGGATT against Sbds, with -0.747 (inactive); and GGAGAAGACUUGUAACAAATT against Hacd4, with 5.28 (active).
As for CCUUCUAUUCACUUUACCATT against Vmn1r87, the figure is -0.907 (inactive); as for GGAGUGCGGACGAUAAUACTT against Ppp1r3f, -1.97 (inactive).
As for GGGCAUUGUUGUUUCUAUUTT against Lhfp, the figure is -0.0841 (inactive); as for GGACCAUCAGAGGAGAACUTT against Cuedc2, -2.09 (active).
Regarding GGACUUUGAGGAGAAGGAUTT against Rabep2, the z-score was -1.34 (inactive).
As for GGUAAUAAGUCCCAUUUUCTT against Prpmp5, the figure is 0.817 (inactive); as for GGAAUGUGAAGAAGAAAUUTT against Dnttip2, 2.03 (active).
Then CCGGAUUCGAGAGGUGAUGTT against Lrrc52, with 0.0804 (inactive); and GCUUGAUGGUAAAAAGGUUTT against Atl1, with -1.18 (inactive).
Then GGUGACUUGGAAGAGCCCATT against Il1rapl2, with -0.637 (inactive); and CCUGGUAAUCACAAUUUCGTT against Tor1b, with -0.655 (inactive); and GGCUUGUUCAAGAGAAGAUTT against Slc25a41, with 0.177 (inactive).
For GCUUUUGAUCCACAGAUUUTT against Prss33, the z-score is 0.372 (inactive).
Take GGAACUGAUUGAAAACAUCTT against Syce2: the z-score is 2.97 (active).
Then CCUGCCAAUCUGUCUAAGUTT against Haus1, with -0.121 (inactive); and GCGGCUUUGUAUACAAGUUTT against Vwc2l, with 1.11 (inactive).
Then GGUGACAGAUGUUUAUGAGTT against Ccdc28b, with -1.91 (inactive); and GGUCACUGAAUUGUCAAUCTT against Polr3h, with 0.773 (inactive).
Regarding GGAAUUUGUCAACCGGACCTT against St6galnac6, the z-score was 3.31 (active).
In the case of GGAGCAUCAUUAUUCUGCATT against Gm527, the z-score is -0.0903 (inactive).
For the sequence GGAUAAUAGGAACAAUCUGTT against Sval1, the z-score was 0.207 (inactive).
Take “GGGUCAUGUUUUUAAGAAGTT against Frrs1”: the z-score is -1.28 (inactive).
Then UCCAUACUACUCAUCAAAUTT against Olfr68, with 3.78 (active); and GGGCAAUCUGCUAUUCUCUTT against Pheta2, with 0.18 (inactive); and GGAAGAUCCUCGAUAGUCATT against Rgs7, with 1.2 (inactive).
As for GGAGGCUGUUGUGGAUCUUTT against Acin1, the figure is 1.03 (inactive); as for “GCUUGAUUGUCAGUUGGAATT against Tcp11”, -0.364 (inactive); as for UCUUUGUGAUUUCGAAGCCTT against Slc17a9, 2.31 (active).
As for GGUAGCAAAUCCAACAAGATT against Slamf1, the figure is 0.226 (inactive).
As to CCCGUCACCACUUAACAUGTT against Rasal2, the z-score was 0.699 (inactive).
As for GGAAGACACUGGUUUCCAATT against 1700067P10Rik, the figure is 2.62 (active); as for GCAGAUAGAAGACUGGAAUTT against 1700024G13Rik, 0.424 (inactive); as for CCAGAUAAGCCUCAUCAAUTT against Scn5a, -0.163 (inactive).
Then GCCAUCGAUACCACAACACTT against Slfn8, with -1.61 (inactive); and “GGUUAUCAAACAGGUGUUGTT against Aldh3b1”, with 2.22 (active); and CCUUCUCUGCCUCGAUGAUTT against Cox14, with -1.23 (inactive).
Then GGCUUUGAUUAUGUUCCCATT against Fcer2a, with -0.188 (inactive); and CCAAUUCGUGUUAAGGAACTT against Riox2, with 0.212 (inactive); and GGGAAUAGCAAACUUAUCUTT against Nfil3, with -0.688 (inactive).
With GGUACCCACUAGAGGAUCATT against Madd, the z-score was -2.61 (active).
With GGUACAAACACGAUCAAGGTT against Aox4, the z-score is 0.654 (inactive).
Then GGAUGACAUGUCAUCAAAGTT against Vmn1r89, with -1.38 (inactive).
As for GCUACAGGAUAAGUCCAAUTT against Kpnb1, the figure is -2.01 (active); as for GCUUAAAAGUGAAGUCUUGTT against Tmem203, -0.615 (inactive); as for CCCAGAAGGACGGCACUAGTT against H2-DMb2, 0.265 (inactive).
As for CCAAUAAGGCAUAUGUUUUTT against Scarb2, the figure is -0.608 (inactive); as for GCACUUUGGGUUUAAGUACTT against Ndrg4, 3.7 (active).
On to GGCAUCAAGUCCAUUUUUGTT against Slc12a4, for which the z-score is 0.108 (inactive).
Regarding GGCUGUUUUACAUCAUCCCTT against Ust, the z-score was -0.227 (inactive).
As for GGACAGCUGGCUUCUAAAUTT against Lmntd1, the figure is 0.137 (inactive); as for GCAUCUACCUUCUAUUACUTT against Gpsm1, 0.533 (inactive).
In the case of GGGCAAUAAGAUGUACGUUTT against Eomes, the z-score is 3.24 (active).
Then GGCUGUUCCAGAGAUUGUGTT against Mela, with -0.29 (inactive); and GCAUAGAAACCAUGCACAUTT against Acot2, with 3.28 (active); and GGUGUACCCAGUACUGCCATT against Cdk2, with 0.57 (inactive).
As for GGCGGGUAGAUAUCAUGGGTT against Stn1, the figure is 0.902 (inactive); as for GGUUCUGAUAUACGUGUUUTT against Rraga, 0.057 (inactive); as for GGAGUAUGGCGAAUUCUAUTT against Hsp90ab1, 1.34 (inactive).
Then GGAGAAAAUAAGCUGGUAGTT against Slc35f1, with 3.42 (active).
GGUGUUGUCAGAAGUUUAATT against Slc22a13b: the z-score is 1.8 (inactive).
Turning to GGAAGAAGAAGAUAAAGCGTT against Grk6, the z-score was 0.184 (inactive).
As for GGUGGUCUGAUCGUAGACATT against Lrrc61, the figure is 0.672 (inactive); as for GGAUAUCACAUAGCAUCGGTT against 1700025G04Rik, -0.742 (inactive).

The values above are taken from PubChem BioAssay AID1508600 (Functional Genomics Laboratory (NCATS/FGL), 2020).
